The structures appear in SMILES notation. Entries with a potency or affinity are not part of this list. Calls of active or inactive are those of the source. The rule behind the calls is not given here.

The experiment can be described thus: cytotoxicity in HEK293 cells, dose response, cytotoxicity control, cell-based, plate reader, cherry-pick (AID 651899).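 Note: cells exposed to compound for 48 hours.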

As to `Cc1nc(=O)c(-c2ccccc2)c(C)n1-c1ccc(Br)cc1`, the outcome was inactive.
Consider `CN1CCN(c2ncnc3c2[nH]c2ccc(F)cc23)CC1`, for which the result was inactive.
On to `COc1cccc(CNC(=O)c2ccc(NC(=O)C3=CSCCO3)cc2)c1`, for which the compound was classed as inactive.
For the compound `CC(=O)c1ccc(C(=O)N2CCCC(Nc3ccc(C(C)C)cc3)C2)s1` (stereo unspecified), the outcome was inactive.
The result for `N#C[C@H]1[C@@H](c2ccccc2)[C@@H](CO)N1C(=O)Nc1cccc(F)c1` reads “inactive”; that for `Cc1nc2nc(SCC(=O)N3CCOCC3)nn2c(C)c1Cc1c(F)cccc1Cl`, “inactive”.
The entry for `CCCc1c(OCCCOc2ccc(OCC(=O)O)cc2)ccc(C(C)=O)c1O` is “inactive”.
For `CCN1[C@H](C(=O)NCc2ccccc2)[C@@H](CO)[C@@H]2Cn3c(ccc(-c4cccnc4)c3=O)[C@@H]21`, the call was inactive.
Take `O=C(O)CCS(=O)(=O)c1nc(-c2cccs2)cc(C(F)(F)F)n1`: the outcome was inactive.
In the case of `O=C(Nc1ncc2c(n1)CC(c1ccccc1)CC2=O)c1ccco1` (stereo unspecified), the compound was classed as inactive.
For `O=C(Nc1cccnc1)c1ccc(Cl)c(Cl)c1`, the result was inactive.
As to `CCOC(=O)CNC(=O)c1sc2ncnc(N3CCc4ccccc4C3)c2c1C`, the compound was called inactive.
For the compound `CC1=C(C#N)C(c2cccnc2)C2=C(CC(c3ccc(Cl)cc3)CC2=O)N1` (stereo unspecified), the result was inactive.
For `O=C(O)CSc1ncnc2scc(-c3ccc(Br)cc3)c12`, the call was inactive.
`O=C(Nc1ccccc1)N1CCN(Cc2ccc3c(c2)OCO3)CC1`: the call was inactive.
Regarding `C#CCSc1nnc(-c2sc(-c3ccccc3)nc2C)n1C`, the compound was called inactive.
In the case of `CC(=O)c1ccc(N2CCN(C(=O)c3ccc4c(c3)OCO4)CC2)cc1`, the result was inactive.
The result for `O=C(c1ccccc1F)N1CC[C@@H]2[C@H]1c1cc(Br)ccc1N[C@@H]2CO` reads “inactive”; that for `CCC(CO)Oc1cc(NC(=O)c2cccc(F)c2)c2ncn(C(C)C)c2c1` (stereo unspecified), “inactive”.
With `COc1ccc(NC(=O)c2cnc(C)cn2)cc1-n1cnnn1`, the compound was classed as inactive.
As to `CC1CCCN(c2ccc(C(=O)Nc3cccnc3)cc2[N+](=O)[O-])C1` (stereo unspecified), the call was inactive.
`O=C(c1cccc(F)c1)N1CC[C@@H]2[C@H]1c1cc(-c3cccc(F)c3)ccc1N[C@@H]2CO`: the result was inactive.
In the case of `CN1c2ccc(-c3cccc(F)c3)cc2[C@@H]2[C@@H](CCN2C(=O)c2ccncc2)[C@H]1CO`, the outcome was inactive.
Consider `COc1cc2cnc(-c3cccnc3)cc2cc1OC`, for which the outcome was inactive.
The entry for `CCCN1CCN(C(=O)C2CCN(c3nnc(C)c4c(C)n(-c5ccc(C)cc5)nc34)CC2)CC1` is “inactive”; for `CC(=O)CSc1nnc(CSc2ncccn2)n1C1CCCCC1` it is “inactive”; for `C[C@@H]1CN([C@H](C)CO)C(=O)Cc2cc(NC(=O)Cn3cnnn3)ccc2O[C@H]1CN(C)Cc1ccc2c(c1)OCO2` it is “inactive”.
The result for `O=C(Nc1cccnc1)c1ccc(Oc2ccccc2)cc1` reads “inactive”.
Take `COc1ccccc1S(=O)(=O)N1CC[C@@H]2[C@H](CO)Nc3ccc(-c4cccc(C#N)c4)cc3[C@@H]21`: the compound was classed as inactive.
The entry for `CC1=CC2=NC(=O)/C(=C\c3cc(C)n(-c4ccccc4F)c3C)C(=N)N2O1` is “inactive”.
For the compound `COc1cccc(NC(=O)N2C[C@H](O)COC[C@@H]3O[C@@H](CC(=O)N(C)C)CC[C@H]32)c1`, the compound was called inactive.
For `Cc1ccc(Cc2c(C)nc3nc(SCC(=O)NCCN4CCOCC4)nn3c2C)cc1`, the call was inactive.
The entry for `O=C(c1ccccc1F)N1CC[C@@H]2[C@H](CO)Nc3ccc(Br)cc3[C@@H]21` is “inactive”; for `COc1ccc(-c2nc3cnccn3c2Nc2ccc3c(c2)OCO3)cc1` it is “inactive”; for `CCCC(=O)Nc1cccc(NC(=O)c2ccc(C)c([N+](=O)[O-])c2)c1` it is “inactive”.
As for `O=C(N[C@H]1CC[C@@H](CCn2cc(-c3cccnc3)nn2)O[C@H]1CO)c1ccccc1F`, the result was inactive.

For the origin of these results see PubChem BioAssay AID651899 (Broad Institute, 2012).
